Measurements taken from the supplement of paper PMC7595190.

Tested on: MV4-11
Experiment: CellTox Green cytotoxicity fluorescence relative to DMSO vehicle (fold of vehicle RFU); higher = more cell death (loss of membrane integrity), active = 2 or more
Description: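 Paediatric AML cell lines (MV4-11, CMK, Kasumi-1; 4x10^4 cells/well, 96-well) treated with single compounds from the Selleckchem apoptosis library at 0.01, 0.1 and 1 µM. Cytotoxicity was read with CellTox Green (RFU, Ex 485/Em 520) at 24, 48 and 72 h and normalised to the 0.1% DMSO vehicle. Normalised RFU >= 2 was taken as a successful, cell-killing treatment.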

Measured: CellTox Green cytotoxicity fluorescence

CN[C@@H](C)C(=O)N[C@H](C(=O)N1CCC[C@H]1c1nc(C(=O)c2ccc(F)cc2)cs1)C1CCCCC1
inactive: 0.01 µM, 24 h 0.99 | 0.01 µM, 48 h 0.973 | 0.01 µM, 72 h 0.977 | 0.1 µM, 24 h 0.975 | 0.1 µM, 48 h 0.99 | 0.1 µM, 72 h 1 | 1 µM, 24 h 0.969 | 1 µM, 48 h 1.02 | 1 µM, 72 h 1.03

CCO[C@@H]1OC(=O)C[C@@H]1NC(=O)[C@@H]1CCCN1C(=O)[C@@H](NC(=O)c1ccc(N)c(Cl)c1)C(C)(C)C
inactive: 0.01 µM, 24 h 0.972 | 0.01 µM, 48 h 0.981 | 0.01 µM, 72 h 0.987 | 0.1 µM, 24 h 0.995 | 0.1 µM, 48 h 0.989 | 0.1 µM, 72 h 0.996 | 1 µM, 24 h 1 | 1 µM, 48 h 1 | 1 µM, 72 h 1.01

C/C(=N\NC(=O)c1cccc(S(=O)(=O)N2CCOCC2)c1)c1cc(Cl)ccc1O
inactive: 0.01 µM, 24 h 0.971 | 0.01 µM, 48 h 0.97 | 0.01 µM, 72 h 0.966 | 0.1 µM, 24 h 0.98 | 0.1 µM, 48 h 0.978 | 0.1 µM, 72 h 0.972 | 1 µM, 24 h 0.953 | 1 µM, 48 h 1.06 | 1 µM, 72 h 1.17

COc1cc(C(=O)O)ccc1NC(=O)[C@@H]1N[C@@H](CC(C)(C)C)[C@](C#N)(c2ccc(Cl)cc2F)[C@H]1c1cccc(Cl)c1F [Idasanutlin]
inactive: 0.01 µM, 24 h 0.983 | 0.01 µM, 48 h 0.967 | 0.01 µM, 72 h 0.97 | 0.1 µM, 24 h 0.971 | 0.1 µM, 48 h 0.958 | 0.1 µM, 72 h 0.972 | 1 µM, 24 h 0.967 | 1 µM, 48 h 1.03 | 1 µM, 72 h 1.1
